Myeloid diff MLP: compounds promoting myeloid differentiation; 360,000 tested, 1% active; ER-HoxA9 myeloid progenitors, lysozyme-GFP differentiation, flow cytometry; AID 624256; calls only at 10 µM;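 active = normalized GFP-positive differentiation at or above the plate's own cutoff, the solvent-only control mean plus 3 SD; inconclusive = no clear call, values can overlap the other calls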;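 also: cells exposed to compound for four days before flow analysis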
ABCB6 inh MLPCN: human ABCB6 transporter inhibition. AID 602162. K562-ABCB6 porphyrin accumulation, flow cytometry, 1 h; stronger effect = lower value. fluorescence ratio to DMSO, % at 10 µM. 360,000 tested, 0.19% active;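 active = fluorescence ratio to DMSO below 75%, the collection mean minus 3 SD; inconclusive = too few cells collected in the well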;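 also: signal is porphyrin accumulated inside mitochondria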
N-glyco inh: N-linked glycosylation inhibition. reporter increase, % at 12.5 µM. D54 ERlucT glycosylation luciferase reporter, 24 h; percent of 100 nM tunicamycin response. AID 588692. 360,000 tested, 0.23% active;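 active = mean luciferase reporter signal, scaled so untreated is 0 and the glycosylation-blocking control 100, at or above a set limit in every replicate; inconclusive = mean reaches the limit but not every replicate does; inactive = mean below the limit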;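 also: luciferase carries N-glycosylation sites so blocking glycosylation raises the light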
RAD54 inh: blocks human RAD54 Holliday junction branch migration. Q92698. inhibition, % at 10.4 µM. 360,000 tested, 0.14% active. FAM/BHQ fluorescence. AID 602329;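 active = mean normalized replicate activity at least 40 and at least half of replicates scoring 40 or more; inconclusive = only one of the two criteria met; inactive = mean below 40 and under half of replicates reaching 40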;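 also: inhibitors cause a drop in the FAM fluorescence signal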
Vif inh: inhibitors of HIV Vif; HEK293T cells, Vif self-association by quenched fluorescence, imaging, 24 h; inhibition, % at 7.49 µM; 340,000 tested, 0.35% active; AID 602346; in the data active = inhibition above about 50%, passing the limit was not always enough; inconclusive = no clear call, values can overlap the other calls; inactive = below about 31%
Hits are given with their value; 0 = inactive; ? = inconclusive; - = no result given; + = active, no number. Hits are enriched below; roughly 1.6% of the tested compounds scored in any of these assays.

SMILES	Myeloid diff MLP	ABCB6 inh MLPCN	N-glyco inh	RAD54 inh	Vif inh
CC(C)(C)c1ccc(C(=O)CCCSC2=C(C#N)C(c3ccco3)C3=C(CCCC3=O)N2)cc1 (stereo unspecified)	0	57	0	0	0
COc1ccc(NS(=O)(=O)c2cc(NC(=O)C3CC3)ccc2N2CCCCC2)cc1	+	0	0	0	0
CCC(=O)Nc1ccc2c(c1)C(=O)N(C)C[C@@H](OC)[C@@H](C)CN(Cc1ccccn1)[C@H](C)CO2	-	-	-	0	-
CN1/C(=C/C(=O)c2cccs2)Sc2ccccc21	0	0	0	56	0
Cc1ccc(NC(=O)c2nc[nH]c2C(=O)N(C)CCO)cc1	0	0	0	0	0
COC1=C(Nc2ccc(O)cc2)C(=O)c2ccccc2C1=O	+	0	0	-	0
COC(=O)c1sc(-c2ccc(Cl)cc2)cc1NC(=O)CSCC(=O)O	0	0	0	0	51
CC(C)n1nnnc1C1c2ccccc2C(=O)N1Cc1cccs1 (stereo unspecified)	0	0	-	-	-
O=C(/C=C/c1ccccc1)Nc1ncn[nH]1	0	0	0	0	59
N#C/C(=C/C=C/c1ccccc1)C(=O)Nc1ccccc1	+	0	0	0	0
CN(C)CCCN1C(=O)c2cc3ccccc3cc2C1=O	0	0	0	0	0
C=CCSc1nnc(N2C(=O)C(O)=C(C(=O)c3ccco3)C2c2ccccc2F)s1 (stereo unspecified)	+	0	0	0	0
COCCNc1nc2cc(-c3ccc(F)cc3)sc2c(=O)n1C	0	0	0	0	0
O=C(/C(=C\c1ccccc1)c1nc2ccccc2[nH]1)c1ccc(Cl)cc1	?	0	33.8	-	0
CCOC(=O)c1c(C)[nH]c(C(=O)/C(C#N)=C/c2ccc(OC)c(OC)c2)c1C	+	0	0	0	0
CC(C(=O)N1CCc2ccccc21)N1CCN(S(=O)(=O)c2ccc(C(F)(F)F)cc2)CC1 (stereo unspecified)	0	0	0	0	0
CCN(CC)C(=O)c1sc2nc(-c3cccs3)cc(-c3cccs3)c2c1N	+	0	0	-	83
Cc1ccc(NC(=O)c2oc3ccccc3c2NC(=O)c2ccc3c(c2)OCO3)cc1	+	0	0	0	0
COc1ccc(CNc2cc(C)nc3ncnn23)c(OC)c1	+	0	0	0	0
COc1ccccc1-c1c(C)c(C)nc(N)c1C#N	0	0	0	0	0
CNC[C@@H]1OCCCC[C@H](C)Oc2ccc(NC(=O)Nc3ccccc3)cc2C(=O)N([C@@H](C)CO)C[C@@H]1C	-	-	-	0	-
CCN(C(=O)COc1cc(=O)n(CC)c2ccccc12)c1cccc(Cl)c1	0	0	0	0	0
CNC[C@H]1Oc2cc(C#CC(C)(C)O)ccc2S(=O)(=O)N([C@H](C)CO)C[C@@H]1C	-	-	-	0	-
COc1ccc(CCC(=O)NC2CCC(C)CC2)cc1 (stereo unspecified)	+	0	0	0	0
O=C(CN1CCOCC1)N[C@H]1CC[C@H](CCNC(=O)C2CCCC2)O[C@H]1CO	-	-	-	0	-
SMILES	Myeloid diff MLP	ABCB6 inh MLPCN	N-glyco inh	RAD54 inh	Vif inh
O=C(CN(Cc1ccc(F)cc1)C(=O)CCC(=O)Nc1nccs1)NCC1CCCO1 (stereo unspecified)	+	0	0	0	0
O=C(N/N=C1\CCc2ccccc21)c1ccncc1	0	0	0	-	0
CC(=O)Nc1ccc(NC(=O)CNC(=O)COc2ccccc2)cc1	0	0	0	-	0
CCOc1ccc(N=Nc2c(=O)[nH]n3c(=O)c4c([nH]c23)CCCC4)cc1	+	0	0	-	-
O=C(N[C@H]1CC[C@@H](CCNS(=O)(=O)c2cccc(Cl)c2)O[C@H]1CO)c1ccncc1	-	-	-	0	-
O=C1C=C(Nc2ccc(O)cc2)C(=O)c2ccccc21	+	0	0	0	0
Cc1cc(C)c(C(=O)/C=C/c2ccco2)c(=O)[nH]1	+	0	0	0	0
COc1ccccc1OCc1ccc(C(=O)NN)o1	+	0	0	0	0
COc1cccc2cc(-c3nc4ccccc4o3)c(=O)oc12	+	0	0	0	0
CCc1ccc(/C=N/NC(=O)c2cc(-c3ccncc3)nc3ccccc23)s1	0	0	30	-	0
CCN1CCCC1CNS(=O)(=O)c1ccc(F)c(Cl)c1 (stereo unspecified)	0	0	0	0	51
CO[C@@H](CN(C)C(=O)c1ccccc1F)[C@@H](C)CN([C@@H](C)CO)S(=O)(=O)c1ccc(Cl)cc1	-	-	-	0	-
CC(C)(C)C(=O)c1sc2nc(-c3cccs3)cc(C(F)(F)F)c2c1N	+	0	0	0	0
CCOc1cc(-c2c(C#N)c(N)nc3c2CCc2ccccc2-3)ccc1O	0	0	46	-	0
C[C@@H]1CN([C@@H](C)CO)C(=O)c2cc(NS(=O)(=O)c3cccs3)ccc2O[C@@H](C)CCCCO[C@@H]1CN(C)C(=O)CCC(F)(F)F	-	-	-	0	-
C[C@H](CO)N1C[C@H](C)[C@@H](CN(C)C)Oc2ccc(NC(=O)Nc3cccc4ccccc34)cc2CC1=O	-	-	-	0	-
COc1ccc(OC)c(Nc2nc(-c3c(C)nc4ncccn34)cs2)c1	0	0	42	0	0
COc1ccc(NC(=O)N[C@H]2CC[C@H](CCn3cc(C4(O)CCCC4)nn3)O[C@@H]2CO)cc1	-	-	-	0	-
CN(C)CCNc1c2c(nc3ccccc13)CCC2	0	0	0	0	0
O=C(C[C@@H]1C[C@H]2c3cc(NC(=O)Nc4ccccc4)ccc3O[C@H]2[C@H](CO)O1)NCc1ccncc1	-	-	-	0	-
CC1(C)Cc2c(c(N3CCOCC3)nc3sc(-c4ccc(C(=O)O)o4)c(N)c23)CO1	+	0	0	0	-
Cc1cc(NCCNC2=CC(=O)CCC2)nc2ccccc12	0	0	0	0	0
COc1ccc(Nc2c3c(nc4ccccc24)CCC3)c(OC)c1	0	0	0	0	0
CC1(C(=O)Nc2ccc3[nH]ncc3c2)CCN1C(=O)C/C=C/c1ccccc1 (stereo unspecified)	+	0	0	0	0
O=C1CCC(=O)N1c1ccccc1	0	0	0	0	0
SMILES	Myeloid diff MLP	ABCB6 inh MLPCN	N-glyco inh	RAD54 inh	Vif inh
CCN(CC)CCCNc1ccc2ncn3c4ccc(O)cc4c(=O)c1c23	?	0	81	-	-
COc1cc2c(cc1OC)C(c1cccs1)N(C(=O)c1cccnc1)CC2 (stereo unspecified)	?	0	80	0	-
COc1ccccc1-c1c(C#N)c(N)nc2c1CCc1ccccc1-2	?	0	32	-	0
Nc1c(C(=O)Nc2nccs2)sc2nc(-c3cccs3)cc(C(F)(F)F)c12	+	0	0	-	-
CCOC(=O)c1c(NC(=O)c2c(-c3ccccc3)noc2C)sc(C)c1-c1ccccc1	+	0	0	0	0
Cc1ccc(CO/N=C\Cc2snc(Sc3ncc(C(F)(F)F)cc3Cl)c2C#N)cc1	+	0	0	0	-
